Pf Dd2 growth: inhibitors of Plasmodium falciparum Dd2 growth. 94,000 tested, 2.3% active. activity change, % at 10 µM. P. falciparum Dd2 growth, SYBR Green, 72 h; hits give low values. AID 1159554; in the data active means activity change below about -80%; inconclusive means no clear call, values can overlap the other calls
C diff HTS: C. difficile growth inhibition | 86,000 tested, 0.25% active | growth activity, negative = inhibition, % at 16 µg/mL (by protocol) | Clostridium difficile clinical isolate growth, OD600, 24 h; hits give low values | AID 1259249;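 active means mean growth activity at or below -80% and every replicate also at or below -80%; inconclusive means mean at or below -80% but some replicate above -80%; inactive means mean growth activity above -80%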;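 further: 0% = DMSO wells and -100% = levofloxacin 16 µg/mL wells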
T cruzi growth: T. cruzi proliferation inhibition. T. cruzi beta-gal in NIH3T3, GalScreen luminescence, 90 h. inhibition, % at 8.34 µM. 77,000 tested, 5.9% active;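 active means mean inhibition above about 93%, with at least 55% of replicates each passing it, limit read from the data, passing the limit was not always enough; inconclusive means only one of those two conditions holds; inactive means neither condition holds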
Active calls of the source: *; ? = inconclusive; / = not tested or not shown. The list is not random: actives were taken first. Their share in the collection is about 6.8%.

SMILES | Pf Dd2 growth | C diff HTS | T cruzi growth
C[C@@H]1CN([C@@H](C)CO)S(=O)(=O)c2ccc(-c3ccncc3)cc2O[C@@H]1CN(C)Cc1cncnc1 | 35 | 1 | 89
O=C(Nc1cccc(F)c1)N1CC(=O)N2[C@H](C1)[C@@H](c1ccc(C#CC3CC3)cc1)[C@@H]2CO | -82* | -5 | /
O=C(Nc1ccc(F)cc1)N1[C@@H]2CNC[C@H]1C2c1ccc(-c2ccccc2)cc1 (stereo partly specified) | 20 | 59 | /
OC[C@@H]1Nc2ccc(-c3cccc(F)c3)cc2[C@@H]2[C@H]1CCN2Cc1ccc(F)cc1 | -81* | 1 | 83
CO[C@@H]1CN(C)C(=O)c2ccc(NC(C)=O)cc2OC[C@H](C)N(C(=O)C2CCCCC2)C[C@H]1C | / | / | 27
O=C(Nc1ccccc1)N1CCCCN2[C@H](CO)[C@@H](c3ccc(C#Cc4ccccc4)cc3)[C@H]2C1 | -60 | 42 | 60
C[C@H](CO)N1C[C@H](C)[C@@H](CN(C)C)Oc2cc(C#CC3CCCCC3)ccc2S1(=O)=O | -54 | 16 | 76
COc1ccc(C#Cc2ccc3c(c2)[C@@H]2[C@@H](CCN2C(=O)c2ccccc2F)[C@@H](CO)N3C)cc1 | -41 | 47 | 89
C[C@@H]1CCCCO[C@H](CN(C)CC2CCCCC2)[C@@H](C)CN([C@H](C)CO)C(=O)c2cc(NC(=O)Nc3ccc(F)cc3)ccc2O1 | -57 | 11 | 39
C[C@@H]1CN([C@@H](C)CO)C(=O)Cc2cc(NC(=O)Nc3ccccc3)ccc2O[C@H]1CN(C)Cc1ccc2c(c1)OCO2 | -88* | 3 | 3
CO[C@@H]1CN(C)C(=O)c2ccc(NC(=O)Nc3ccccc3F)cc2OC[C@@H](C)N(CC2CC2)C[C@H]1C | -88* | / | 72
C[C@H]1CN([C@@H](C)CO)C(=O)Cc2cc(NS(C)(=O)=O)ccc2O[C@@H]1CN(C)Cc1ccc(Cl)c(Cl)c1 | -32 | 5 | 70
COc1ccccc1S(=O)(=O)N[C@H]1CC[C@@H](CCNC(=O)C2CCCCC2)O[C@H]1CO | 0 | 1 | 9
C[C@H]1CN([C@@H](C)CO)S(=O)(=O)c2ccc(/C=C/c3ccccc3)cc2O[C@@H]1CN(C)Cc1ccc(C(=O)O)cc1 | -18 | 17 | 80
O=C(Nc1nccs1)[C@H]1[C@H](CO)[C@H]2Cn3c(ccc(-c4cncnc4)c3=O)[C@H]2N1CC1CCCC1 | / | -7 | -21
C[C@@H]1CN([C@@H](C)CO)C(=O)c2cc(NS(=O)(=O)c3cccs3)ccc2O[C@@H](C)CCCCO[C@@H]1CN(C)S(=O)(=O)c1ccc(F)cc1 | -83* | 26 | 61
CO[C@H]1CN(C)C(=O)c2cc(NC(=O)NC(C)C)ccc2OC[C@@H](C)N(Cc2ccccn2)C[C@@H]1C | 17 | / | -12
CO[C@H]1CN(C)C(=O)c2cc(NC(=O)c3cnccn3)ccc2OC[C@H](C)N(CC2CC2)C[C@@H]1C | 16 | 2 | /
N#C[C@@H]1[C@H](c2ccccc2-c2ccc(F)cc2)[C@H](CO)N1C(=O)NC1CCCC1 | -92* | -6 | /
C[C@H]1CN([C@@H](C)CO)C(=O)c2cc(C#Cc3ccccc3)cnc2O[C@H]1CN(C)S(=O)(=O)c1ccccc1F | -59 | 2 | 85
C[C@@H]1CCCCO[C@@H](CN(C)CC2CCCCC2)[C@H](C)CN([C@H](C)CO)C(=O)c2cc(NC(=O)Nc3ccccc3)ccc2O1 | -84* | 16 | 94
C[C@@H]1CN([C@H](C)CO)S(=O)(=O)c2ccc(C3=CCCC3)cc2O[C@H]1CN(C)C(=O)C1CCCCC1 | -19 | -10 | 80
COCC(=O)N1C[C@H](C)[C@@H](OC)CN(C)C(=O)c2ccc(NC(=O)c3cc(C)on3)cc2OC[C@@H]1C | 13 | -4 | /
O=C(C1CC1)N1C[C@@H]2N[C@H](C1)C2c1ccc(/C=C/c2ccccc2)cc1 (stereo partly specified) | 1 | -7 | /
Cc1cccc(S(=O)(=O)N2CCCCN3[C@@H](CO)[C@H](c4ccc(C#C[C@@H](C)O)cc4)[C@@H]3C2)c1 | -25 | 15 | 82
SMILES | Pf Dd2 growth | C diff HTS | T cruzi growth
COc1ccc(S(=O)(=O)Nc2ccc3c(c2)C(=O)N([C@@H](C)CO)C[C@H](C)[C@@H](CN(C)C(=O)C2CCCCC2)OCCCC[C@@H](C)O3)cc1 | -92* | 0 | -36
Cc1ccc(S(=O)(=O)Nc2cccc3c2O[C@H](CN(C)Cc2ccc(C(=O)Nc4ccccc4N)cc2)[C@H](C)CN([C@H](C)CO)C3=O)cc1 | -85* | 8 | 50
COc1ccc(NC(=O)N(C)C[C@H]2Oc3ccc(NC(=O)Nc4ccc(C(F)(F)F)cc4)cc3CC(=O)N([C@H](C)CO)C[C@@H]2C)cc1 | -88* | 11 | 35
C[C@@H]1CCCCO[C@H](CN(C)Cc2ccc(C(F)(F)F)cc2)[C@@H](C)CN([C@@H](C)CO)C(=O)c2cc(NC(=O)c3ccccc3)ccc2O1 | -86* | 23 | 68
C[C@@H]1CCCCO[C@@H](CN(C)Cc2ccc3c(c2)OCO3)[C@H](C)CN([C@@H](C)CO)C(=O)c2cc(NS(=O)(=O)c3ccc(Cl)cc3)ccc2O1 | 1 | / | 34
OC[C@@H]1[C@@H](c2ccc(C#CC3(O)CCCC3)cc2)[C@@H]2CN(Cc3ccncc3)CCCCN12 | 1 | -7 | -1
COc1ccc(S(=O)(=O)Nc2ccc3c(c2)C(=O)N([C@@H](C)CO)C[C@H](C)[C@@H](CN(C)C(=O)NC2CCCCC2)OCCCC[C@@H](C)O3)cc1 | -87* | 6 | 101
COc1ccc(S(=O)(=O)N(C)C[C@H]2OCCCC[C@H](C)Oc3ccc(NS(=O)(=O)c4cccs4)cc3C(=O)N([C@H](C)CO)C[C@H]2C)cc1 | -81* | -2 | -37
C[C@@H]1CN([C@@H](C)CO)C(=O)c2cccc(NC(=O)C3CC3)c2O[C@H]1CN(C)Cc1ccc(-c2ccccc2)cc1 | -89* | 12 | 59
CCCN1C[C@@H](C)[C@H](OC)CN(C)C(=O)c2ccc(NC(=O)c3ccccn3)cc2OC[C@H]1C | 24 | -3 | 10
C[C@H](CO)N1C[C@H](C)[C@H](CN(C)C(=O)Nc2cccc3ccccc23)OCCCC[C@H](C)Oc2ccc(NC(=O)Cc3ccccc3)cc2C1=O | -82* | 11 | 42
COCC#Cc1ccc([C@@H]2[C@@H](C#N)N(C(=O)Cc3ccccc3)[C@@H]2CO)cc1 | -29 | -2 | 94
